Reference: PubChem BioAssay (NCATS)
Records with an inconclusive call do not appear. Unless noted, the call rests on the fitted dose curve; in most records, active means well fitted curve in either direction with a large enough effect (not every such curve was filed as active); inconclusive means small, poorly fitted or top-dose-only effect, or another doubt; inactive means flat fitted curve, though single readings scatter.

Legend:
[1] = AP1 Signaling Pathway (AID 357); conditions: ME-180 AP-1-bla reporter, EGF-induced, beta-lactamase ratio, 5 h; at 17.2 µM (top of the series) unless noted;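 further: ME-180 reporter cells stimulated with EGF at its EC50 level; on the % scale 0 is the no-effect control and ±100 the full control effect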
Procedure, shortened: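 First, ME-180 AP-1-bla cells were cultured overnight at 37 °C in low-serum Opti-MEM. Next, titrated compounds with EC50 EGF were incubated 5 hours. Finally, CCF4 was added for 2.5 hours and the 460/530 nm ratio recorded.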

[2] = NFAT Signaling Pathway (AID 444); conditions: Jurkat NFAT-bla M1, carbachol, beta-lactamase ratio, 5 h; at 17.2 µM (top of the series) unless noted;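 further: carbachol stimulus at about its EC50 of 1 µM final; on the % scale 0 is the no-effect control and ±100 the full control effect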
Procedure, shortened: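 Jurkat cells with NFAT-driven β-lactamase reporter and co-expressed M1 receptor, stimulated with carbachol (final 1 uM, ~EC50), compound titration, 5 h at 37 °C. CCF4 loaded 1 h at RT; 460/530 nm ratio gave %activity and AC50.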

[3] = Stat Signaling Pathway (AID 446); conditions: ME-180 SIE beta-lactamase reporter, IL-6 stimulated, 5 h; at 17.2 µM (top of the series) unless noted;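 further: ME-180 cervical cancer cells given 40 pM IL-6 alongside compound; SIE-controlled beta-lactamase reporter measured as 460/530 nm FRET emission ratio; on the % scale 0 is the no-effect control and ±100 the full control effect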
Procedure, shortened: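 Screening format detects activators and inhibitors alike: ME-180 SIE-bla cells stimulated at 40 pM IL-6 for 5 hrs with compound, then dual-emission beta-lactamase read at 405 nm excitation.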

[4] = molecular target: Glucocorticoid receptor (Homo sapiens) (UniProt P04150); assay: GR-GFP Redistribution (AID 450;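 active means compounds whose dose series gives a full or clear partial fitted curve of increased nuclear translocation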; further: potency means the concentration at half of the fitted maximal effect)
Glucocorticoid receptor (Homo sapiens), sequence (P04150 whole entry, looked up): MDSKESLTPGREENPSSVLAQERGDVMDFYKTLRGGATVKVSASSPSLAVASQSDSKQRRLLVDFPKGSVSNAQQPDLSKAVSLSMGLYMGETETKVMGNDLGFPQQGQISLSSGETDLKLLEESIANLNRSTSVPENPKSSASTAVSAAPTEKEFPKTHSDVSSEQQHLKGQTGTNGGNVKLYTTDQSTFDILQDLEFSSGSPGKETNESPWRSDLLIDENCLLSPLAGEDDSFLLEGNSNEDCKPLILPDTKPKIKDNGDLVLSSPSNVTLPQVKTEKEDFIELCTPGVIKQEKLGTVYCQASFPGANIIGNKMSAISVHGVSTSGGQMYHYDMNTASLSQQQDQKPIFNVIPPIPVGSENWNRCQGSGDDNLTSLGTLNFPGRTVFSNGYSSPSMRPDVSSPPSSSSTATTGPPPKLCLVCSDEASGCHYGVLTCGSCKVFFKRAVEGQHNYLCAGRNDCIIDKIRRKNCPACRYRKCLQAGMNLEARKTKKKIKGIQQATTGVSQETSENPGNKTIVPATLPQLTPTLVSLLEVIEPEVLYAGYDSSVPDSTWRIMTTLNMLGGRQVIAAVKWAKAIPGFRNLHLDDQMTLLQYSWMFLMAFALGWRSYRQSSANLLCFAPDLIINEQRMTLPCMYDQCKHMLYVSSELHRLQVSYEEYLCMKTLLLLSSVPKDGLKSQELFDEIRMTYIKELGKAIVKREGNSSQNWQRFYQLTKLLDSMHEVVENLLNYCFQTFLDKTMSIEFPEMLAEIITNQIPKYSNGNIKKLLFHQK

CN(C)C(CN1C(=O)C2CC=CCC2C1=O)c1cn(C)c2ccccc12 (centres undefined)
inactive: activity change, negative = inhibition [1] 10.2% | activity change, negative = inhibition [2] 4.1% | activity, negative = inhibition [3] -3.79% | Potency [4] > 20.6 µM

CC(C)(C)NC(=O)CSc1nsc(SCC(=O)NC(C)(C)C)c1C#N
inactive: activity change, negative = inhibition [1] -5.49% | activity change, negative = inhibition [2] -10.2% | activity, negative = inhibition [3] 3.19% | Potency [4] > 20.6 µM

Cn1nnnc1SCC(=O)NCC(=O)c1ccccc1
inactive: activity change, negative = inhibition [1] -2.72% | activity change, negative = inhibition [2] 2.64% | activity, negative = inhibition [3] 0.0289% | Potency [4] > 20.6 µM

C=CCOc1nc2c(c(=O)n(C)c(=O)n2C)n1Cc1ccc(Cl)cc1Cl
inactive: activity change, negative = inhibition [1] 4.26% | activity change, negative = inhibition [2] -9.88% | activity, negative = inhibition [3] -16.6% | Potency [4] > 20.6 µM

CCOc1ccc2nc(SCC(=O)Nc3ncccn3)[nH]c2c1
inactive: activity change, negative = inhibition [1] -9.31% | activity change, negative = inhibition [2] 0.119% | activity, negative = inhibition [3] -2.35% | Potency [4] > 20.6 µM

CN(C)c1nc(OCCOC(=O)Nc2ccc(Cl)cc2Cl)nc(N(C)C)n1
inactive: activity change, negative = inhibition [1] -3.73% | activity change, negative = inhibition [2] -3.72% | activity, negative = inhibition [3] -7.35% | Potency [4] > 20.6 µM

CCOc1nc(SC(C(C)=O)C(=O)Nc2ccccc2)nc(N(C)C)n1 (centres undefined)
inactive: activity change, negative = inhibition [1] -3.25% | activity change, negative = inhibition [2] 19.9% | activity, negative = inhibition [3] 72.5% | Potency [4] > 20.6 µM

CCN(CC)CCN1C(=O)C(O)=C(C(=O)c2ccco2)C1c1ccccn1 (centres undefined)
inactive: activity change, negative = inhibition [1] -3.97% | activity change, negative = inhibition [2] -0.0336% | activity, negative = inhibition [3] 3.83% | Potency [4] > 20.6 µM

O=C1C(=O)N(Cc2cccnc2)C(c2ccccn2)/C1=C(/O)c1ccc(Br)cc1 (centres undefined)
inactive: activity change, negative = inhibition [1] -19.9% | activity change, negative = inhibition [2] 15.2% | activity, negative = inhibition [3] -10.5% | Potency [4] > 20.6 µM

O=C1CC(c2ccco2)CC(O)=C1C=NCCN1CCN(C2CC(=O)N(c3ccccc3)C2=O)CC1 (centres undefined)
inactive: activity change, negative = inhibition [1] -3.13% | activity change, negative = inhibition [2] -22.1% | activity, negative = inhibition [3] -0.0328% | Potency [4] > 20.6 µM

N#Cc1c(SCC(=O)O)nc(N2CCCCC2)c2c1CCCC2
inactive: activity change, negative = inhibition [1] 6.2% | activity change, negative = inhibition [2] 10.4% | activity, negative = inhibition [3] -7.23% | Potency [4] > 20.6 µM

COC(=O)CCc1c(C)[nH]c(=S)[nH]c1=O
inactive: activity change, negative = inhibition [1] 7.36% | activity change, negative = inhibition [2] 14.4% | activity, negative = inhibition [3] 1.45% | Potency [4] > 20.6 µM

CC1(C(=O)CSc2nc3ccccc3s2)CCC(=O)O1 (centres undefined)
inactive: activity change, negative = inhibition [1] -6.34% | activity change, negative = inhibition [2] 1.72% | activity, negative = inhibition [3] 4.74% | Potency [4] > 20.6 µM

Cc1nc(SC2C=CS(=O)(=O)C2)n[nH]1 (centres undefined)
inactive: activity change, negative = inhibition [1] 5.25% | activity change, negative = inhibition [2] 11.6% | activity, negative = inhibition [3] 2.19% | Potency [4] > 20.6 µM

O=C(O)c1ccc(COCC(F)(F)C(F)F)o1
inactive: activity change, negative = inhibition [1] 10.1% | activity change, negative = inhibition [2] 28.1% | activity, negative = inhibition [3] 2.03% | Potency [4] > 20.6 µM

CCCSc1nnc2n(Cc3ccccc3)c(=O)c3c4c(sc3n12)CCC4
inactive: activity change, negative = inhibition [1] 27.1% | activity change, negative = inhibition [2] 0.0627% | activity, negative = inhibition [3] -7.18% | Potency [4] > 20.6 µM

Cc1c(N2C(=O)SC(CC(=O)O)C2=O)c(=O)n(-c2ccccc2)n1C (centres undefined)
inactive: activity change, negative = inhibition [1] -20.4% | activity change, negative = inhibition [2] 10.6% | activity, negative = inhibition [3] 6.13% | Potency [4] > 20.6 µM

c1cncc(Oc2cccc(Oc3cccnc3)c2)c1
inactive: activity change, negative = inhibition [1] -6.49% | activity change, negative = inhibition [2] -3.08% | activity, negative = inhibition [3] 29.4% | Potency [4] > 20.6 µM

CN(C)c1ccc(C=NCC2(O)CCOC(C)(C)C2)cc1 (centres undefined)
inactive: activity change, negative = inhibition [1] -0.248% | activity change, negative = inhibition [2] -9.77% | activity, negative = inhibition [3] 8.53% | Potency [4] > 20.6 µM

COc1ccc(CNC(=O)[C@H](C)NC(=O)C2CCN(S(=O)(=O)c3ccc(C)cc3)CC2)cc1
inactive: activity change, negative = inhibition [1] 0.123% | activity change, negative = inhibition [2] 0.0617% | activity, negative = inhibition [3] 2.4% | Potency [4] > 20.6 µM

CCOC(=O)c1c(C)[nH]sc1=S
inactive: activity change, negative = inhibition [1] 4.4% | activity change, negative = inhibition [2] -1.05% | activity, negative = inhibition [3] -4.25% | Potency [4] > 20.6 µM

Cc1cc(C(F)(F)F)nn1CC(=O)NCC1CCCO1 (centres undefined)
inactive: activity change, negative = inhibition [1] 3.74% | activity change, negative = inhibition [2] -11% | activity, negative = inhibition [3] 3.03% | Potency [4] > 20.6 µM

COc1cc(C2C(C(=O)c3sc(C)nc3C)=C(O)C(=O)N2CCN(C)C)cc(OC)c1OC (centres undefined)
inactive: activity change, negative = inhibition [1] -0.396% | activity change, negative = inhibition [2] 1.9% | activity, negative = inhibition [3] 8.27% | Potency [4] > 20.6 µM

COc1ccc(N2C(=O)CN=C2Nc2nc(C)cc(C)n2)cc1
inactive: activity change, negative = inhibition [1] 8.39% | activity change, negative = inhibition [2] -10% | activity, negative = inhibition [3] 4.62% | Potency [4] > 20.6 µM

N/C(CCN1CCCCC1)=N/O
inactive: activity change, negative = inhibition [1] 8.61% | activity change, negative = inhibition [2] -6.23% | activity, negative = inhibition [3] 2.5% | Potency [4] > 20.6 µM

COC(=O)CNc1nc(-c2cccnc2)nc2ccccc12
inactive: activity change, negative = inhibition [1] -12.5% | activity change, negative = inhibition [2] -5.87% | activity, negative = inhibition [3] -8.59% | Potency [4] > 20.6 µM
